Experimental findings from PubChem BioAssay (Tox21) are described below.

The structures appear in SMILES notation. Results filed as inconclusive are left out. Active and inactive are the calls of the source. Unless noted, the call rests on the fitted dose curve; in most records, active means well fitted curve in the direction sought with a large enough effect in the repeat runs; inconclusive means weak or mixed curves; inactive means no such curve, though single readings can be large; an effect the other way counts as inactive or inconclusive.

The nature of test [1]: qHTS assay to identify aromatase inhibitors - cell viability counter screen (AID 743084).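 Further: cells stimulated with testosterone during compound exposure; nearly all actives have a fitted effect of over 55% in size.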 Further: potency means the concentration at half of the fitted maximal effect.
Test [2] can be described thus: qHTS assay to identify small molecule that activate the aryl hydrocarbon receptor (AhR) signaling pathway - cell viability counter screen (AID 743086).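 Further: HepG2 liver cells carrying the AhR DRE luciferase reporter; series mostly up to about 70 µM; nearly all actives have a fitted effect of over 45% in size.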 The method in brief:
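HepG2-AhR-luc (HG2L7.5c1) cells, 4000/well, were preincubated 5 h at 37C, exposed to compound in qHTS format for 24 hr at 37C, then given CellTiter-Fluor for 30 min; viability was read as fluorescence in the reporter wells.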

Test [3] can be described thus: qHTS assay to identify small molecule antagonists of the peroxisome proliferator-activated receptor gamma (PPARg) signaling pathway - cell viability counter screen (AID 743194). Further: nearly all actives have a fitted effect of over 55% in size. Further: potency means the concentration at half of the fitted maximal effect. Particulars: Potency: co-treated with 50 nM rosiglitazone unless noted. A digest of the protocol:
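PPARg-UAS-bla HEK293H cells were plated, rested 5 h at 37 C, then treated with compounds plus rosiglitazone (50 nM final) for 17 h at 37 C; viability was then read by CellTiter-Glo luminescence after 30 min at room temperature.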

Test [4] is described as follows: qHTS assay for small molecule agonists of the antioxidant response element (ARE) signaling pathway (AID 743202; active means well fitted activation curve with a large enough effect in the signal ratio in the repeat runs, not every such curve was filed as active; the % refers to the signal ratio). The method in brief:
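Following a 16 h, 37 C exposure of reporter HepG2 cells (ARE-driven beta-lactamase, 2,000 cells/well) to compounds, FRET substrate was applied for 2 h at room temperature and fluorescence intensity recorded.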

A short description of test [5]: qHTS assay for small molecule agonists of the antioxidant response element (ARE) signaling pathway - cell viability counter screen (AID 743203; calls by dose curve; further: nearly all actives have a fitted effect of over 55% in size; further: potency means the concentration at half of the fitted maximal effect). A digest of the protocol:
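Measured in the same wells as the beta-lactamase ARE reporter, this read-out is CellTiter-Glo luminescence from HepG2 ARE-bla cells given compounds for 16 hrs.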

Test [6] is described as follows: qHTS assay for small molecule activators of the heat shock response signaling pathway - cell viability counter screen (AID 743209). Further: nearly all actives have a fitted effect of over 50% in size. Further: potency means the concentration at half of the fitted maximal effect. A digest of the protocol: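 Same-well multiplex: after 2.5 h room-temperature incubation with LiveBLAzer B/G substrate and fluorescence reading, CellTiter-Glo reagent was added to HSE-bla HeLa cells that had received compound for 5 h at 37 C; luminescence read after 30 min.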

Test [7] can be described thus: qHTS assay for small molecule activators of the heat shock response signaling pathway (AID 743210; active means well fitted activation curve with a large enough effect in the signal ratio in the repeat runs, with a control signal flat, not every such curve was filed as active; the % refers to the signal ratio; further: series mostly up to about 63 µM). A digest of the protocol:
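Heat shock element–beta-lactamase HeLa reporter cells; qHTS with compounds for 5 h at 37 C; detection by FRET substrate fluorescence after 2.5 h at RT.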

Test [8] can be described thus: qHTS assay to identify small molecule agonists of the peroxisome proliferator-activated receptor delta (PPARd) signaling pathway - cell viability counter screen (AID 743211). Further: nearly all actives have a fitted effect of over 55% in size. Further: potency means the concentration at half of the fitted maximal effect. The method in brief: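 Viability was measured as CellTiter-Glo luminescence (30 min, room temperature) in the same wells as the beta-lactamase readout. GeneBLAzer PPARd UAS-bla HEK293H cells received compound after 5 h plating and were incubated 17 h at 37 C.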

The target of test [9] is Peroxisome proliferator-activated receptor delta (Homo sapiens) (UniProt Q03181). Briefly: qHTS assay to identify small molecule agonists of the peroxisome proliferator-activated receptor delta (PPARd) signaling pathway (AID 743212; calls by dose curve). A digest of the protocol:
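Beta-lactamase reporter read by fluorescence (LiveBLAzer B/G FRET, 2 h, room temperature). Test agents, in DMSO, incubated at 37 C with PPARd-bla HEK293H cells.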

Test [10] in a line: qHTS assay to identify small molecule antagonists of the peroxisome proliferator-activated receptor delta (PPARd) signaling pathway - cell viability counter screen (AID 743213). Further: nearly all actives have a fitted effect of over 50% in size. Further: potency means the concentration at half of the fitted maximal effect. A digest of the protocol: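 HEK293H cells with the PPARd UAS-bla reporter, co-treated 17 h at 37 C with compounds and L165041 (300 nM final), were lysed with CellTiter-Glo. Luminescence indicated viable cell content.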

Test [11] has as its target Peroxisome proliferator-activated receptor delta (Homo sapiens) (UniProt Q03181). The test is described as follows: qHTS assay to identify small molecule antagonists of the peroxisome proliferator-activated receptor delta (PPARd) signaling pathway (AID 743215; active means well fitted inhibition curve with a large enough effect in the signal ratio in the repeat runs, not every such curve was filed as active; the % refers to the signal ratio;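 further: cells stimulated with agonist L165041 at 300 nM final during compound exposure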; further: potency means the concentration at half of the fitted maximal effect). The method in brief:
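Fluorescence from cleaved LiveBLAzer B/G FRET substrate (2 h, room temperature) reports PPARd-driven beta-lactamase in HEK293H UAS-bla cells. Cells had been treated 17 h at 37 C with compound plus 300 nM final L165041.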

In test [12] the target is Bile acid receptor (Homo sapiens) (UniProt Q96RI1). The test is described as follows: qHTS assay to identify small molecule antagonists of the farnesoid-X-receptor (FXR) signaling pathway (AID 743217; active means well fitted inhibition curve with a large enough effect in the signal ratio in the repeat runs, not every such curve was filed as active; the % refers to the signal ratio). The method in brief:
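FRET fluorescence after 2 h room-temperature LiveBLAzer loading gives the readout. Prior step: FXR-bla HEK 293T cells, seeded and incubated 5 h, received test compounds plus 50 uM final CDCA for 16 h at 37 °C.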

A short description of test [13]: qHTS assay to identify small molecule agonists of the farnesoid-X-receptor (FXR) signaling pathway - cell viability counter screen (AID 743218). Further: nearly all actives have a fitted effect of over 45% in size. A digest of the protocol: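 Readout: CellTiter-Glo luminescence, 30 min RT, multiplexed after the FXR-bla FRET reading. HEK 293T FXR-UAS-bla cells received compound 5 h post-plating and were incubated 16 h at 37 C.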
Test [14] is described as follows: qHTS assay to identify small molecule antagonists of the farnesoid-X-receptor (FXR) signaling pathway - cell viability counter screen (AID 743221; active means well fitted cell-killing curve with a large enough effect in the repeat runs, not every such curve was filed as active; further: nearly all actives have a fitted effect of over 50% in size). The method in brief:
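Cytotoxicity counter screen run in the FXR-bla reporter wells: HEK 293T cells exposed to compound with 50 uM (final) chenodeoxycholic acid for 16 h, 37 C, then viability measured by CellTiter-Glo luminescence after 30 min, room temperature.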

Test [15] has as its target Peroxisome proliferator-activated receptor gamma (Homo sapiens) (UniProt P37231). The test is described as follows: qHTS assay to identify small molecule agonists of the peroxisome proliferator-activated receptor gamma (PPARg) signaling pathway (AID 743094; active means well fitted activation curve with a large enough effect in the signal ratio in the repeat runs, not every such curve was filed as active; the % refers to the signal ratio). A digest of the protocol: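 Cell-based bla reporter, HEK293H background, PPARg-driven UAS. Pre-incubation 5 h, 37C, 5% CO2. Compound 17 h, 37C. Substrate 1 h RT; fluorescence.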

Test [16] addresses Bile acid receptor (Homo sapiens) (UniProt Q96RI1). Briefly: qHTS assay to identify small molecule agonists of the farnesoid-X-receptor (FXR) signaling pathway (AID 743220; active means well fitted activation curve with a large enough effect in the signal ratio in the repeat runs, not every such curve was filed as active; the % refers to the signal ratio). The method in brief: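 FXR-UAS-bla HEK 293T cells carrying a UAS-driven beta-lactamase reporter were plated for 5 h at 37C/5% CO2, then exposed to DMSO-dissolved Tox21 10K compounds for 16 h at 37C. A LiveBLAzer B/G FRET substrate was loaded for 2 h at room temperature before fluorescence reading.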

Test [17] deals with Vitamin D3 receptor (Homo sapiens) (UniProt P11473). Briefly: qHTS assay to identify small molecule agonists of the vitamin D receptor (VDR) signaling pathway (AID 743222; calls by dose curve). The method in brief:
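Following 4 h attachment at 37C, VDR-bla cells (2,000 per well) received DMSO-dissolved compounds or controls. After 16 h incubation, LiveBLAzer B/G FRET substrate was added and fluorescence read 2 h later at room temperature.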

Test [18] has the same target. Briefly: qHTS assay to identify small molecule antagonists of the vitamin D receptor (VDR) signaling pathway (AID 743223; active means well fitted inhibition curve with a large enough effect in the signal ratio in the repeat runs, not every such curve was filed as active; the % refers to the signal ratio). The method in brief:
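Antagonist mode: compound added to VDR-bla cells alongside agonist 1alpha,25-dihydroxyvitamin D3 (3 nM final), incubation 16 h at 37C. Read-out is LiveBLAzer FRET fluorescence, 2 h at room temperature.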

In test [19] the target is Aryl hydrocarbon receptor (Homo sapiens) (UniProt P35869). Briefly: qHTS assay to identify small molecule that activate the aryl hydrocarbon receptor (AhR) signaling pathway (AID 743085). Further: nearly all actives have a fitted effect of over 15% in size. Further: potency means the concentration at half of the fitted maximal effect.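 On activation: HG2L7.5c1 human HepG2 liver cells with stably integrated DRE-driven firefly reporter; series mostly up to about 70 µM.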 The method in brief:
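Luminescence (ONE-Glo) from a dioxin-responsive-element luciferase reporter in HG2L7.5c1 HepG2 cells after 24 hr compound exposure at 37C; viability measured by CellTiter-Fluor fluorescence beforehand.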

Test [20] concerns the target Peroxisome proliferator-activated receptor gamma (Homo sapiens) (UniProt P37231). The test is described as follows: qHTS assay to identify small molecule antagonists of the peroxisome proliferator-activated receptor gamma (PPARg) signaling pathway (AID 743191; calls by dose curve; further: nearly all actives have a fitted effect of over 30% in size; further: potency means the concentration at half of the fitted maximal effect). The method in brief: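 GeneBLAzer PPARg UAS-bla HEK293H cells carrying a UAS-driven beta-lactamase reporter were plated at 3000 cells/well, preincubated 5 h at 37C, then given compound for 17 h at 37C; LiveBLAzer B/G FRET substrate was read after 1 h at room temperature.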

Peroxisome proliferator-activated receptor gamma (Homo sapiens), sequence (P37231 whole entry, looked up): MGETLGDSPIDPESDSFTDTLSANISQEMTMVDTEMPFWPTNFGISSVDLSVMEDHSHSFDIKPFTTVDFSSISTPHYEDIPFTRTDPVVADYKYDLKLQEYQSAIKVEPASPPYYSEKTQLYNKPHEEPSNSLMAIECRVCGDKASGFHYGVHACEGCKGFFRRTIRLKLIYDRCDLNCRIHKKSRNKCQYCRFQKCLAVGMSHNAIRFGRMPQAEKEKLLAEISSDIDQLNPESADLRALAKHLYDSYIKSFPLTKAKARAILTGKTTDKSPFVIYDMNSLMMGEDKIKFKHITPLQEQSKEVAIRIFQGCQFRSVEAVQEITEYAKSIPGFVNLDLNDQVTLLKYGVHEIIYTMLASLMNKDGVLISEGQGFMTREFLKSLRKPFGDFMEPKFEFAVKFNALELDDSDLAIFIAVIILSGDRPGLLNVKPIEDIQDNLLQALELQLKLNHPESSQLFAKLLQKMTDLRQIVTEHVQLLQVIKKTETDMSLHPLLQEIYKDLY
Bile acid receptor (Homo sapiens), sequence (Q96RI1 whole entry, looked up): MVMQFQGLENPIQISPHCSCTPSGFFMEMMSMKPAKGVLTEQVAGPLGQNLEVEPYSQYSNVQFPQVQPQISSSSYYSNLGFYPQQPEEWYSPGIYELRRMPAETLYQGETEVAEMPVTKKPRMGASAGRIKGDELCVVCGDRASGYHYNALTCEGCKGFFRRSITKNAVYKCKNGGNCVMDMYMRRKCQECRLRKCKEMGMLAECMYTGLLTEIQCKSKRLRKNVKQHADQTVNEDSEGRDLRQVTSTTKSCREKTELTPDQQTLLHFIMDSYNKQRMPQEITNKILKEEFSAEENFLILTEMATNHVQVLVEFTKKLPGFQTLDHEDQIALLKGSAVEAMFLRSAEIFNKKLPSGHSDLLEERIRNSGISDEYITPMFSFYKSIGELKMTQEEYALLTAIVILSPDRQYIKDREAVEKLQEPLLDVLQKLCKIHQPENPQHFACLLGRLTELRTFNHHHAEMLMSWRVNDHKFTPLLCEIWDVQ
Peroxisome proliferator-activated receptor delta (Homo sapiens), sequence (Q03181 whole entry, looked up): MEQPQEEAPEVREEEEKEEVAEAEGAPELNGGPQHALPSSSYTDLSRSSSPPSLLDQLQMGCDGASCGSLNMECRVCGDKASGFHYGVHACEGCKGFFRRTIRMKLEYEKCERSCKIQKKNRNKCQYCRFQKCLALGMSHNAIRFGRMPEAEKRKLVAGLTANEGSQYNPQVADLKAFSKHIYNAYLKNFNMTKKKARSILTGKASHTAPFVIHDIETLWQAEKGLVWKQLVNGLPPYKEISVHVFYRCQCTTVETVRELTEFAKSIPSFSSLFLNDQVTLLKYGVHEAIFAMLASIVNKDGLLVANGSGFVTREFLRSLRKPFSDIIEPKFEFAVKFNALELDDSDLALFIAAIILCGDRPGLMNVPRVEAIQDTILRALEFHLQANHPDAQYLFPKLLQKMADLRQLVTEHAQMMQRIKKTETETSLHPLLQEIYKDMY
Vitamin D3 receptor (Homo sapiens), sequence (P11473 whole entry, looked up): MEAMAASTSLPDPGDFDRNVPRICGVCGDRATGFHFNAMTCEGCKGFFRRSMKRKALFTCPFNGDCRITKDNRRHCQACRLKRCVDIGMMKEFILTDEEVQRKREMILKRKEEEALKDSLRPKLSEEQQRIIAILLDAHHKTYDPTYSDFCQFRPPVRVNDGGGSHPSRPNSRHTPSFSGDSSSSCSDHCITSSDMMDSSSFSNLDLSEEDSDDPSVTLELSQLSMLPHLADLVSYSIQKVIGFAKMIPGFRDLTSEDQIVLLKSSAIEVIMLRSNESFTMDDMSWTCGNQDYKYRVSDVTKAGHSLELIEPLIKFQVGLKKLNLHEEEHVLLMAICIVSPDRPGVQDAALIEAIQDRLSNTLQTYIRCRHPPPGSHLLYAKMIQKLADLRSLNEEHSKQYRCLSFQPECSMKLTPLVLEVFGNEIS
Aryl hydrocarbon receptor (Homo sapiens), sequence (P35869 whole entry, looked up): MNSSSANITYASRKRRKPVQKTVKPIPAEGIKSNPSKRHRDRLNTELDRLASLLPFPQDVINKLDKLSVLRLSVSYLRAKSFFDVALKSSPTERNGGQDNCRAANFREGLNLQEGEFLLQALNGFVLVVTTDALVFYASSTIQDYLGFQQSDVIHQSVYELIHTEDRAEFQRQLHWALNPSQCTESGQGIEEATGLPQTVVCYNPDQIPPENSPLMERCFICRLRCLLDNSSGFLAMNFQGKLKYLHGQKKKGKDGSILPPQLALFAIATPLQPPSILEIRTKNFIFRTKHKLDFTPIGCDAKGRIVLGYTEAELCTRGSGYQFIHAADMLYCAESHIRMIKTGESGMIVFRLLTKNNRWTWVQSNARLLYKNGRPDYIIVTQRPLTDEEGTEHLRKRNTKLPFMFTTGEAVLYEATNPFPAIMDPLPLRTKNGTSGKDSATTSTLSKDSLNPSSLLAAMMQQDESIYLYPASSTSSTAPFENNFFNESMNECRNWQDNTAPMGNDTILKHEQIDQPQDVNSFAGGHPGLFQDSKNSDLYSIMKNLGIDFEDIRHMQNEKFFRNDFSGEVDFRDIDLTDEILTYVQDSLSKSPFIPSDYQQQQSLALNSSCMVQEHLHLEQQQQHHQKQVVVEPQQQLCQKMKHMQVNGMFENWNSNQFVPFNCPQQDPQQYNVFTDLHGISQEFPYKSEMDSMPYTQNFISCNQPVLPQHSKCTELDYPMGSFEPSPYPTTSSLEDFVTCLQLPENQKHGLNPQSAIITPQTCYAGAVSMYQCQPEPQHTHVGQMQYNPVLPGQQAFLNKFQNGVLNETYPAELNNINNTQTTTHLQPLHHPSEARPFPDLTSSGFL

In the case of `COC(=O)c1ccccc1S(=O)(=O)NC(=O)Nc1nc(C)nc(OC)n1`, the Potency result in test [1], in [2], in test [3], in [4], in [5] and in test [6] was “inactive” each time. The Potency result in test [7], in test [8], in test [9], in test [10], in test [11] and in test [12] was “inactive” each time. Also, the Potency entry in test [13] and in test [14] was “inactive” in each case.

Turning to `CN1CCc2cc(Cl)c(O)cc2[C@H]2c3ccccc3CC[C@@H]21`, the Potency entry in test [1], in [15], in test [3], in test [4], in [5] and in test [6] was “inactive” in each case. Moreover, the Potency entry in test [7], in [9], in test [11] and in test [14] was “inactive” throughout.

Take `CSC1=N[C@@](C)(c2ccccc2)C(=O)N1Nc1ccccc1`: the Potency result in [1], in [2], in test [5], in [7], in [8] and in [9] was “inactive” throughout. Further, the Potency result in [10], in test [16], in test [14], in test [17] and in test [18] was “inactive” each time.

On to `O=C1C[C@@H]2OCC=C3CN4CC[C@]56c7ccccc7N1[C@H]5[C@H]2[C@H]3C[C@H]46`, for which the Potency entry in test [1], in test [2], in test [3], in test [4], in test [5] and in test [6] was “inactive” each time. The Potency result in test [7], in test [8], in [10] and in test [14] was “inactive” each time.

`O=S(=O)(NS(=O)(=O)C(F)(F)F)C(F)(F)F`: the Potency result in test [1], in test [3], in test [5], in [6], in test [8] and in test [10] was “inactive” in each case. In addition, the Potency entry in test [13] and in [14] was “inactive” throughout.

On to `Fc1ccc(C(OCCN2CCN(CCCc3ccccc3)CC2)c2ccc(F)cc2)cc1`, for which the Potency is 26.6 µM (active) in [1]; 16.8 µM (active) in test [3]; 29.8 µM (active) in [5]; 16.8 µM (active) in [8]; 26.6 µM (active) in [10]; 29.8 µM (active) in test [11].

On to `O=c1[nH]c(Cl)c(Cl)cc1Cl`, for which the Potency entry in [1], in test [15], in test [3], in test [5], in [6] and in [7] was “inactive” throughout. In addition, the Potency entry in test [8], in [11], in [12], in test [13], in [17] and in [18] was “inactive” in each case.

As for `CCCCC(CC)COC(=O)c1ccccc1C(=O)OCC(CC)CCCC` (configuration not stated), the Potency result in [1], in test [15], in [5] and in test [11] was “inactive” in each case.

As for `S=C=NCCc1ccccc1`, the Potency in test [19] is 54.6 µM (active); in [6] it was 55.1 µM (active). For the same molecule, the Potency result in test [2], in test [15], in [20], in test [3], in test [9] and in [10] was “inactive” each time. Besides, the Potency result in [11] and in test [18] was “inactive” in each case.

With `CCCCCCCc1ccc(O)cc1`, the Potency result in test [19], in test [2], in test [15], in [3], in test [6] and in [7] was “inactive” in each case. In addition, the Potency result in [10] and in test [17] was “inactive” each time. Also, in test [8], the Potency is 21.9 µM (active).

Consider `CCOP(=O)(OCC)Oc1nc(Cl)c(Cl)cc1Cl`, for which the Potency entry in test [15], in [6] and in [17] was “inactive” in each case. In addition, the Potency in test [20] is 1.37 µM (active); in test [8], 38.7 µM (active); in [11], 12.2 µM (active).

Turning to `FC(F)C(F)(F)OCC(Cn1cncn1)c1ccc(Cl)cc1Cl` (configuration not stated), the Potency result in [3], in test [5], in test [6], in test [7], in test [13] and in test [16] was “inactive” each time. Moreover, in [18], the Potency entry was “inactive”.
